According to PubChem BioAssay (Tox21):
“And” between values parts separate entries of the source, which are not always exact repeats. Equal entries are not always repeated. Inconclusive results are not listed. Some compounds were tested as several samples or in several runs, with calls that do not always agree. The source made the active and inactive calls. Unless noted, the call rests on the fitted dose curve; in most records, active means well fitted curve in the direction sought with a large enough effect in the repeat runs; inconclusive means weak or mixed curves; inactive means no such curve, though single readings can be large; an effect the other way counts as inactive or inconclusive.

Experiments:
[1] = qHTS assay to identify aromatase inhibitors - cell viability counter screen (AID 743084);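 further: cells stimulated with testosterone during compound exposure; nearly all actives have a fitted effect of over 55% in size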; further: potency means the concentration at half of the fitted maximal effect
[2] = target: Aryl hydrocarbon receptor (Homo sapiens) (UniProt P35869); assay: qHTS assay to identify small molecule that activate the aryl hydrocarbon receptor (AhR) signaling pathway (AID 743085); further: nearly all actives have a fitted effect of over 15% in size; further: potency means the concentration at half of the fitted maximal effect;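 on activation: HG2L7.5c1 human HepG2 liver cells with stably integrated DRE-driven firefly reporter; series mostly up to about 70 µM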
In short: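 Cell line HG2L7.5c1 (human hepatoma, 20× DRE-luc). Plated, 5 h 37C, compound/DMSO added, 24 h 37C. CellTiter-Fluor 30 min 37C → fluorescence; then ONE-Glo 30 min RT → luminescence.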

[3] = qHTS assay to identify small molecule that activate the aryl hydrocarbon receptor (AhR) signaling pathway - cell viability counter screen (AID 743086);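 further: HepG2 liver cells carrying the AhR DRE luciferase reporter; series mostly up to about 70 µM; nearly all actives have a fitted effect of over 45% in size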
In short: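 Cytotoxicity counter screen: CellTiter-Fluor signal (30 min, 37 C) in 4000 HepG2 cells/well carrying the DRE-luciferase reporter, following 24 h compound exposure at 37 C.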

[4] = target: Peroxisome proliferator-activated receptor gamma (Homo sapiens) (UniProt P37231); assay: qHTS assay to identify small molecule agonists of the peroxisome proliferator-activated receptor gamma (PPARg) signaling pathway (AID 743094; active means well fitted activation curve with a large enough effect in the signal ratio in the repeat runs, not every such curve was filed as active; the % refers to the signal ratio)
In short: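 Following 5 h plating at 37C, PPARg-bla HEK293H cells receive compound or DMSO for 17 h; fluorescence intensity is recorded after LiveBLAzer B/G loading for 1 h at room temperature.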

[5] = qHTS assay for small molecule agonists of the antioxidant response element (ARE) signaling pathway (AID 743202; active means well fitted activation curve with a large enough effect in the signal ratio in the repeat runs, not every such curve was filed as active; the % refers to the signal ratio; further: potency means the concentration at half of the fitted maximal effect)
In short: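 An ARE-responsive beta-lactamase gene stably integrated in HepG2 cells serves as reporter. After 5 h plating and 16 h compound incubation at 37 C, fluorescence of the B/G FRET substrate was measured.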

[6] = qHTS assay for small molecule agonists of the antioxidant response element (ARE) signaling pathway - cell viability counter screen (AID 743203; calls by dose curve; further: nearly all actives have a fitted effect of over 55% in size; further: potency means the concentration at half of the fitted maximal effect)
In short: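 Compounds in DMSO were pinned onto ARE-bla HepG2 cells plated 5 hrs earlier at 2,000 cells/well. Sixteen hours later at 37C/5% CO2, CellTiter-Glo was added and luminescence measured after 30 min at room temperature.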

[7] = qHTS assay for small molecule activators of the heat shock response signaling pathway - cell viability counter screen (AID 743209); further: nearly all actives have a fitted effect of over 50% in size
In short: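 Counter screen for cytotoxicity in HeLa HSE-bla reporter cells. Treatment was 5 h at 37 C; viability was detected by luminescent ATP assay (CellTiter-Glo) in the same wells as the beta-lactamase read.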

[8] = qHTS assay to identify small molecule antagonists of the peroxisome proliferator-activated receptor delta (PPARd) signaling pathway - cell viability counter screen (AID 743213); further: nearly all actives have a fitted effect of over 50% in size
In short: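 Luminescence from CellTiter-Glo, added after the bla read and incubated 30 min at room temperature, gives viability of HEK293H PPARd-bla cells exposed to compounds for 17 h at 37 C with 300 nM L165041.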

[9] = qHTS assay to identify small molecule antagonists of the farnesoid-X-receptor (FXR) signaling pathway - cell viability counter screen (AID 743221; active means well fitted cell-killing curve with a large enough effect in the repeat runs, not every such curve was filed as active; further: nearly all actives have a fitted effect of over 50% in size)
In short: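 Luminescence from CellTiter-Glo measures cytotoxicity in GeneBLAzer FXR-UAS-bla HEK 293T cells. Cells were exposed to compounds with 50 uM chenodeoxycholic acid (final) for 16 h at 37 C, in wells also used for the reporter readout.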

[10] = target: Peroxisome proliferator-activated receptor gamma (Homo sapiens) (UniProt P37231); assay: qHTS assay to identify small molecule antagonists of the peroxisome proliferator-activated receptor gamma (PPARg) signaling pathway (AID 743191; calls by dose curve; further: nearly all actives have a fitted effect of over 30% in size; further: potency means the concentration at half of the fitted maximal effect)
In short: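 Beta-lactamase reporter under UAS control in HEK293H PPARg-bla cells; compound treatment 17 h at 37C. Read-out: fluorescence intensity after 1 h room-temperature incubation with LiveBLAzer B/G FRET substrate.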

[11] = qHTS assay for small molecule activators of the heat shock response signaling pathway (AID 743210; active means well fitted activation curve with a large enough effect in the signal ratio in the repeat runs, with a control signal flat, not every such curve was filed as active; the % refers to the signal ratio;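 further: HeLa cells with beta-lactamase reporter driven by heat shock elements; series mostly up to about 63 µM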)
In short: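 In HSE-bla HeLa cells, 5 h compound incubation (37 C) precedes addition of LiveBLAzer B/G substrate; after 2.5 h at room temperature, fluorescence intensity indicates reporter induction.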

[12] = qHTS assay to identify small molecule agonists of the peroxisome proliferator-activated receptor delta (PPARd) signaling pathway - cell viability counter screen (AID 743211); further: nearly all actives have a fitted effect of over 55% in size
In short: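 HEK293H PPARd-bla, 3000 cells/well; 5 h preincubation 37C/5% CO2; cpd in DMSO, 17 h 37C; B/G FRET substrate 2 h RT; CellTiter-Glo 30 min RT, luminescence.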

[13] = target: Peroxisome proliferator-activated receptor delta (Homo sapiens) (UniProt Q03181); assay: qHTS assay to identify small molecule agonists of the peroxisome proliferator-activated receptor delta (PPARd) signaling pathway (AID 743212; calls by dose curve)
In short: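 HEK293H UAS-bla reporter cells, human PPARd system; compounds delivered in DMSO after 5 h plating, then at 37 C. Beta-lactamase FRET read, 2 h RT substrate step.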

[14] = target: Peroxisome proliferator-activated receptor delta (Homo sapiens) (UniProt Q03181); assay: qHTS assay to identify small molecule antagonists of the peroxisome proliferator-activated receptor delta (PPARd) signaling pathway (AID 743215; active means well fitted inhibition curve with a large enough effect in the signal ratio in the repeat runs, not every such curve was filed as active; the % refers to the signal ratio;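 further: cells stimulated with agonist L165041 at 300 nM final during compound exposure; series mostly up to about 62 µM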)
In short: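 With L165041 present at 300 nM final, compounds were incubated 17 h at 37 C on PPARd UAS-bla HEK293H cells. A FRET-based beta-lactamase substrate was then applied for 2 h at room temperature and fluorescence intensity recorded.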

[15] = target: Bile acid receptor (Homo sapiens) (UniProt Q96RI1); assay: qHTS assay to identify small molecule antagonists of the farnesoid-X-receptor (FXR) signaling pathway (AID 743217; active means well fitted inhibition curve with a large enough effect in the signal ratio in the repeat runs, not every such curve was filed as active; the % refers to the signal ratio)
In short: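 In this cell-based antagonist screen, inhibition of CDCA-driven (50 uM final) UAS-beta-lactamase expression in HEK 293T cells was measured by FRET fluorescence following 16 h compound exposure at 37 °C.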

[16] = qHTS assay to identify small molecule agonists of the farnesoid-X-receptor (FXR) signaling pathway - cell viability counter screen (AID 743218); further: nearly all actives have a fitted effect of over 45% in size
In short: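 After 16 h at 37 C with test compounds, FXR-bla HEK 293T cells were given LiveBLAzer B/G substrate for 2 h at RT and then CellTiter-Glo; luminescence was taken after 30 min.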

[17] = target: Bile acid receptor (Homo sapiens) (UniProt Q96RI1); assay: qHTS assay to identify small molecule agonists of the farnesoid-X-receptor (FXR) signaling pathway (AID 743220; active means well fitted activation curve with a large enough effect in the signal ratio in the repeat runs, not every such curve was filed as active; the % refers to the signal ratio)
In short: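 Beta-lactamase reporter under UAS control in GeneBLAzer FXR HEK 293T cells (5000/well) measured with LiveBLAzer FRET substrate after 2 h at room temperature. Compound exposure lasted 16 h at 37C.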

[18] = target: Vitamin D3 receptor (Homo sapiens) (UniProt P11473); assay: qHTS assay to identify small molecule agonists of the vitamin D receptor (VDR) signaling pathway (AID 743222; calls by dose curve)
In short: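 VDR-bla cells were seeded, left 4 h, treated with compounds in DMSO for 16 h, incubated 2 h at RT with B/G FRET substrate, and read for fluorescence.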

[19] = target: Vitamin D3 receptor (Homo sapiens) (UniProt P11473); assay: qHTS assay to identify small molecule antagonists of the vitamin D receptor (VDR) signaling pathway (AID 743223; active means well fitted inhibition curve with a large enough effect in the signal ratio in the repeat runs, not every such curve was filed as active; the % refers to the signal ratio)
In short: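 Antagonist mode uses 1alpha,25-dihydroxyvitamin D3 at 3 nM final as stimulus. VDR-bla cells receive compounds in DMSO, incubate 16 h at 37C, then a beta-lactamase FRET substrate for 2 h at room temperature before fluorescence measurement.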

[20] = qHTS assay to identify small molecule antagonists of the peroxisome proliferator-activated receptor gamma (PPARg) signaling pathway - cell viability counter screen (AID 743194); further: nearly all actives have a fitted effect of over 55% in size
In short: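 Viability was measured as CellTiter-Glo luminescence in GeneBLAzer PPARg UAS-bla HEK293H cells. These cells had been exposed 17 h at 37 C to compounds together with rosiglitazone at 50 nM final, with the beta-lactamase readout taken in the same wells.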
On the % scale 0 is the no-effect control and ±100 the full control effect.

Sequence of Aryl hydrocarbon receptor (Homo sapiens) (P35869 whole entry, looked up): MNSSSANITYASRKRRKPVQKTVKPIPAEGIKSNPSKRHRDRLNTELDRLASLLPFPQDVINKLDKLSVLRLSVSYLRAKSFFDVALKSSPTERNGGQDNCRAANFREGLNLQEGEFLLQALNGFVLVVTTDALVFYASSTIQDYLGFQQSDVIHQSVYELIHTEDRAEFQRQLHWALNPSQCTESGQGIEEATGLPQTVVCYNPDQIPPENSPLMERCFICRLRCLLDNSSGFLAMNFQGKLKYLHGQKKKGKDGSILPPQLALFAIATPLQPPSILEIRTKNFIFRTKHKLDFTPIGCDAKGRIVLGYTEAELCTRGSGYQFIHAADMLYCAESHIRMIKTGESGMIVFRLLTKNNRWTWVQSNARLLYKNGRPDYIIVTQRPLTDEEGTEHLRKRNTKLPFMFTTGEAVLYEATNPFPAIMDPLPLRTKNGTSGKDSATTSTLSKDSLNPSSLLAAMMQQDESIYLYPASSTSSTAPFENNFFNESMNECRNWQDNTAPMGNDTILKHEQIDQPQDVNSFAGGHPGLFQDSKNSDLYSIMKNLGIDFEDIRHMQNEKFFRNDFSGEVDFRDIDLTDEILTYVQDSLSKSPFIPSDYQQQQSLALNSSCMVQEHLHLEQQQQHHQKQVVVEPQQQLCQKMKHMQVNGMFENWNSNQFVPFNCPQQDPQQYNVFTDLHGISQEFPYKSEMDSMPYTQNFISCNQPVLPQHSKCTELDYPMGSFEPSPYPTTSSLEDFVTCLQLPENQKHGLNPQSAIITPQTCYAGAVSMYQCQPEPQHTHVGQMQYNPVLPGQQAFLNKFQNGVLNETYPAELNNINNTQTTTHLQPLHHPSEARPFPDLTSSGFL
Sequence of Peroxisome proliferator-activated receptor gamma (Homo sapiens) (P37231 whole entry, looked up): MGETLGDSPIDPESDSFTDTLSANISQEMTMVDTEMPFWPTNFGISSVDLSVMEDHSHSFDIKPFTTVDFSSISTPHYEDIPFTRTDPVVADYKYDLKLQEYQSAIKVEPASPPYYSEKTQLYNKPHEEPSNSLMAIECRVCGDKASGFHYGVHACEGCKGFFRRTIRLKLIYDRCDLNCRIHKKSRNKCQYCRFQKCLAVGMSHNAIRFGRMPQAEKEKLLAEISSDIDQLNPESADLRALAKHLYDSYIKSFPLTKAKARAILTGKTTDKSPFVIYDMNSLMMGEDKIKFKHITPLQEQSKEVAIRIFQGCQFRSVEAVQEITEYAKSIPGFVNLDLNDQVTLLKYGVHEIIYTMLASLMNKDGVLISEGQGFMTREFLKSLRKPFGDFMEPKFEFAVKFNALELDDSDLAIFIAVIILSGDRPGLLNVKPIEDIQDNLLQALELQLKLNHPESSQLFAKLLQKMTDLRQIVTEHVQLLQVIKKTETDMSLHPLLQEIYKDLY
Sequence of Vitamin D3 receptor (Homo sapiens) (P11473 whole entry, looked up): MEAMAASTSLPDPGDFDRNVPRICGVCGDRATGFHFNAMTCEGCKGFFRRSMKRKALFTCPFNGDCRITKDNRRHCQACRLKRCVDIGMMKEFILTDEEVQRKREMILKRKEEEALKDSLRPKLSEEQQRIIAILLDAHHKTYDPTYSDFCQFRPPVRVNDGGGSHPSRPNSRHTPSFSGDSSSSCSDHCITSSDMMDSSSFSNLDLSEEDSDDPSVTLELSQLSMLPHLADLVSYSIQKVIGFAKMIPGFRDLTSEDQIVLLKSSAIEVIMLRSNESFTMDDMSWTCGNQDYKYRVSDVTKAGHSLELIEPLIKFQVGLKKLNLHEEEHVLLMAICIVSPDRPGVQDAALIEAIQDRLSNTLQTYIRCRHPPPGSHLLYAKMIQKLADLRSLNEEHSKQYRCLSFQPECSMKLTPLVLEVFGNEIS
Sequence of Bile acid receptor (Homo sapiens) (Q96RI1 whole entry, looked up): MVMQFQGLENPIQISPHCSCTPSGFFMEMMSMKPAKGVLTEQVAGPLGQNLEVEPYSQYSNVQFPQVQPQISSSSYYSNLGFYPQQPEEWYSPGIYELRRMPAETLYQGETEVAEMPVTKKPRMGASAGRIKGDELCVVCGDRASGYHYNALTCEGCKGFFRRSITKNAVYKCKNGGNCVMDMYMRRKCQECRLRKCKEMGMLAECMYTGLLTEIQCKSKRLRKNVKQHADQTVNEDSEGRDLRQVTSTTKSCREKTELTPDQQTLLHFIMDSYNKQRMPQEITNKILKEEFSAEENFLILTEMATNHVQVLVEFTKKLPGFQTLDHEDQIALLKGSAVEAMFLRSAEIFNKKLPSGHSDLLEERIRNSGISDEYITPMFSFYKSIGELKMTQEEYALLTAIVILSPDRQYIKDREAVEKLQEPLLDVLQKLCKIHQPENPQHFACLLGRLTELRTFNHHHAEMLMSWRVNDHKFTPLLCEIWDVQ
Sequence of Peroxisome proliferator-activated receptor delta (Homo sapiens) (Q03181 whole entry, looked up): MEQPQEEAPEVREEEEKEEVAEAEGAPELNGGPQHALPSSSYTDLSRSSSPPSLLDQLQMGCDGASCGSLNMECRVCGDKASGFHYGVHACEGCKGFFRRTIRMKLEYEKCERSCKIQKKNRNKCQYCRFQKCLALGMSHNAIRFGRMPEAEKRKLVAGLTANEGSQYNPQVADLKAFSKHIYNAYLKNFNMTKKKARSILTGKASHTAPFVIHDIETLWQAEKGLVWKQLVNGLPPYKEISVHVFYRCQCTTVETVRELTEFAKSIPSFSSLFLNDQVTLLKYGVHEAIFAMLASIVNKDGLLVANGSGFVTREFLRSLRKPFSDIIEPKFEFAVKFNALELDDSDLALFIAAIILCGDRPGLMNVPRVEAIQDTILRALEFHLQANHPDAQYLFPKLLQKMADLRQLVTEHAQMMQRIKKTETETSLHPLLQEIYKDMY

Cc1cc(O)c2c(c1)C(=O)c1cc(O)cc(O)c1C2=O
active: Potency [1] 11.9 µM and 24.3 µM | Potency [2] 5.97 µM and 34.4 µM | Potency [5] 4.23 µM | Potency [6] 23.8 µM
inactive: Potency [3] | outcome [4] | Potency [7] | Potency [8] | Potency [9]

C=CC(=O)OCCCCCCCC(C)C
inactive: Potency [1] | Potency [2] | Potency [3] | outcome [4] | Potency [10] | Potency [6] | Potency [7] | outcome [11] | Potency [12] | outcome [13] | Potency [8] | outcome [14] | outcome [15] | Potency [16] | outcome [17] | Potency [9] | Potency [18] | Potency [19]

OCC1CCCO1 (stereo not drawn)
inactive: Potency [1] | Potency [2] | Potency [3] | outcome [4] | Potency [10] | Potency [5] | Potency [6] | Potency [7] | outcome [11] | Potency [12] | outcome [13] | Potency [8] | outcome [14] | outcome [15] | Potency [16] | outcome [17] | Potency [9] | Potency [18] | Potency [19]

NCCNCCNCCNCCN
inactive: Potency [1] | Potency [2] | Potency [3] | outcome [4] | Potency [20] | Potency [6] | Potency [7] | outcome [11] | Potency [12] | outcome [13] | Potency [8] | outcome [14] | Potency [16] | Potency [9] | Potency [18] | activity change, negative = inhibition [19] 2.31% [at 6.95 µM]

C/C=C(C)/C=C/C=C(C)C
active: Potency [5] 60.4 µM
inactive: Potency [1] | Potency [2] | Potency [3] | outcome [4] | Potency [6] | Potency [7] | Potency [12] | Potency [8] | Potency [9] | Potency [18] | Potency [19]

CC1COc2ccccc2N1C(=O)C(Cl)Cl (stereo not drawn)
17.2 µM (active) and inactive: Potency [2]
inactive: Potency [3] | Potency [20] | Potency [6] | Potency [7] | outcome [11] | Potency [8] | outcome [14] | Potency [16] | Potency [9] | Potency [18]
active: Potency [1] 27.3 µM | Potency [10] 24.5 µM | Potency [5] 19.3 µM and 27.3 µM

COC(=O)c1ccc(C(=O)OC)cc1
inactive: Potency [1] | Potency [2] | Potency [3] | outcome [4] | Potency [10] | Potency [5] | Potency [6] | Potency [7] | Potency [8] | Potency [16] | Potency [9] | Potency [18] | Potency [19]

Cc1ccc(C)c(C)c1
inactive: Potency [1] | Potency [2] | Potency [3] | outcome [4] | Potency [20] | Potency [6] | Potency [7] | outcome [11] | Potency [12] | outcome [13] | Potency [8] | outcome [14] | Potency [16] | Potency [9] | Potency [18] | Potency [19]

O=C1CCCCC1
inactive: Potency [1] | Potency [2] | Potency [3] | outcome [4] | Potency [10] | Potency [5] | Potency [6] | Potency [7] | outcome [11] | outcome [13] | Potency [8] | outcome [14] | Potency [16] | Potency [9] | Potency [18] | Potency [19]

CCCCCCCCC
inactive: Potency [1] | Potency [2] | Potency [3] | outcome [4] | Potency [10] | Potency [5] | Potency [6] | Potency [7] | outcome [11] | Potency [12] | outcome [13] | Potency [8] | outcome [14] | Potency [16] | Potency [9] | Potency [18] | Potency [19]

Cc1ccc(N)c(S(=O)(=O)O)c1
inactive: Potency [1] | Potency [2] | Potency [3] | outcome [4] | Potency [10] | Potency [6] | Potency [7] | outcome [11] | outcome [13] | Potency [8] | outcome [14] | outcome [15] | Potency [16] | outcome [17] | Potency [9] | Potency [18]

CC1=C(/C=C/C(C)=C/C=C/C(C)=C/CO)C(C)(C)CCC1
inactive and 72.3 µM (active): Potency [1]
active: Potency [5] 61.9 µM and 57.4 µM
inactive: Potency [2] | Potency [3] | outcome [4] | Potency [20] | Potency [6] | Potency [7] | Potency [8] | outcome [14] | Potency [16] | Potency [9] | Potency [19]

CC1(C)O[C@@H]2C[C@H]3[C@@H]4C[C@H](F)C5=CC(=O)CC[C@]5(C)[C@H]4[C@@H](O)C[C@]3(C)[C@]2(C(=O)CO)O1
inactive: Potency [1] | Potency [2] | Potency [3] | outcome [4] | Potency [6] | Potency [7] | outcome [11] | Potency [12] | Potency [8] | outcome [14] | Potency [16] | Potency [9] | Potency [18] | Potency [19]

O=[N+]([O-])C(CO)(CO)CO
active: Potency [5] 33.9 µM and 21.7 µM
inactive: Potency [1] | Potency [2] | Potency [3] | outcome [4] | Potency [10] | Potency [6] | Potency [7] | outcome [11] | outcome [13] | Potency [8] | outcome [14] | Potency [16] | Potency [9] | Potency [18] | Potency [19]

OCCOCCOCCOCCO
inactive: Potency [1] | Potency [2] | Potency [3] | Potency [20] | Potency [5] | Potency [6] | Potency [7] | outcome [11] | outcome [13] | Potency [8] | outcome [14] | Potency [16] | Potency [9] | Potency [18] | Potency [19]

CCCCC(CC)C(=O)OCCOCCOCCOC(=O)C(CC)CCCC (stereo not drawn)
inactive: Potency [1] | Potency [3] | outcome [4] | Potency [10] | Potency [6] | Potency [7] | outcome [11] | Potency [12] | outcome [13] | Potency [8] | outcome [14] | Potency [16] | Potency [9] | Potency [18] | Potency [19]

CCCCCCCCCCC=CC1CC(=O)OC1=O (stereo not drawn)
inactive: Potency [3] | Potency [20] | Potency [6] | Potency [7] | outcome [11] | Potency [12] | outcome [13] | Potency [8] | outcome [15] | Potency [16] | outcome [17] | Potency [9] | Potency [18] | Potency [19]
